Test results published in the supplement of paper PMC9262897, “Low-cost anti-mycobacterial drug discovery using engineered E. coli” (Nature Communications, 2022).
Where a name gives a salt, the structure may show the parent alone. ± gives the standard deviation of the averaged measurements.

Tests used:
Assay in all cases: growth (OD600 after 10 h); higher = more growth (less inhibition)
[1] = test system: E. coli TESEC Alr+ wild-type control; details: compound 0.1 mM; raw OD600 reference: median of DMSO wells 0.241, cell-free background 0.041
Procedure: (§1)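 TESEC Mtb Alr E. coli, or the Alr+ wild-type control, in 384-well plates with Prestwick library compounds at 0.1 mM and 1% DMSO, across arabinose induction levels of 1E3 to 1E7 nM. Growth is read as OD600 after 10 h at 37 °C in triplicate biological replicates.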

E. coli TESEC Mtb Alr [2] = details: compound 0.1 mM
Procedure: as §1

E. coli TESEC Mtb Asd = details: compound 0.1 mM
Procedure: (§2)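 TESEC E. coli strains in which the native enzyme is deleted and replaced by arabinose-inducible Mtb Asd, DapB, CysH or TrpD, each grown in its selective medium. Strains were screened against the Prestwick library at 0.1 mM and 1% DMSO in 384-well format at low and high arabinose induction. Growth is read as OD600 after 10 h in triplicate.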

E. coli TESEC Mtb DapB = details: compound 0.1 mM
Procedure: as §2

[3] = test system: E. coli TESEC Alr+ wild-type control; details: compound 0.1 mM; raw OD600 reference: median of DMSO wells 0.49, cell-free background 0.052
Procedure: (§3)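 TESEC Mtb Alr E. coli (ΔaraC ΔtolC ΔentC Δalr ΔdadX, arabinose-inducible Mtb Alr) or the Alr+ wild-type control strain, grown in defined M9-fructose medium without D-alanine in 96-well plates with Prestwick library compounds at 0.1 mM and 1% DMSO. Low Alr induction is 0.1 µM arabinose and high induction is 10 mM arabinose.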

E. coli TESEC Mtb Alr [4] = details: compound 0.1 mM; remark: listed apart in the source
Procedure: as §3

[5] = arabinose 1000 nM, raw OD600 reference: median of DMSO wells 0.294, cell-free background 0.041
[6] = arabinose 10000 nM, raw OD600 reference: median of DMSO wells 0.264, cell-free background 0.041
[7] = arabinose 100000 nM, raw OD600 reference: median of DMSO wells 0.201, cell-free background 0.041
[8] = arabinose 1000000 nM, raw OD600 reference: median of DMSO wells 0.193, cell-free background 0.041
[9] = arabinose 10000000 nM, raw OD600 reference: median of DMSO wells 0.146, cell-free background 0.041
[10] = arabinose induction (level): High, raw OD600 reference: median of DMSO wells 0.331, cell-free background 0.041
[11] = arabinose induction (level): Low, raw OD600 reference: median of DMSO wells 0.417, cell-free background 0.041
[12] = arabinose induction (level): High, raw OD600 reference: median of DMSO wells […], cell-free background 0.041
[13] = arabinose induction (level): Low, raw OD600 reference: median of DMSO wells 0.227, cell-free background 0.041
[14] = arabinose 100 nM, raw OD600 reference: median of DMSO wells 0.413, cell-free background 0.052
[15] = arabinose 10000000 nM, raw OD600 reference: median of DMSO wells […], cell-free background 0.052

Question: How did the growth [1] turn out when COC(=O)C1=C(C)NC(C)=C(C(=O)OC)C1c1ccccc1[N+](=O)[O-] [Nifedipine] was run?
Answer: 0.0488 ± 0.00049

Question: What about the growth (E. coli TESEC Mtb Alr [2]; [5]) of the same compound?
Answer: 0.144 ± 0.0021

Question: And the growth (E. coli TESEC Mtb Alr [2]; [6])?
Answer: 0.2006 ± 0.0018

Question: What about the growth (E. coli TESEC Mtb Alr [2]; [7]) of the same compound?
Answer: 0.136 ± 0.0053

Question: And the growth (E. coli TESEC Mtb Alr [2]; [8])?
Answer: 0.0952 ± 0.0041

Question: What about the growth (E. coli TESEC Mtb Alr [2]; [9]) of the same compound?
Answer: 0.149 ± 0.0044

Question: What about the growth (E. coli TESEC Mtb Asd; [10]) of the same compound?
Answer: 0.0844 ± 0.0011

Question: And the growth (E. coli TESEC Mtb Asd; [11])?
Answer: 0.0795 ± 0.0099

Question: And the growth (E. coli TESEC Mtb DapB; [12])?
Answer: 0.155 ± 0.018

Question: What about the growth (E. coli TESEC Mtb DapB; [13]) of the same compound?
Answer: 0.216 ± 0.069

Question: What about the growth [3] of the same compound?
Answer: 0.447 ± 0.017

Question: And the growth (E. coli TESEC Mtb Alr [4]; [14])?
Answer: 0.39 ± 0.0088

Question: And the growth (E. coli TESEC Mtb Alr [4]; [15])?
Answer: 0.21 ± 0.039

Question: Which results are given for Nc1nc(=S)c2ncn([C@@H]3O[C@H](CO)[C@@H](O)[C@H]3O)c2[nH]1 [Thioguanosine]?
Answer: growth [1]: 0.0575 ± 0.0014; growth (E. coli TESEC Mtb Alr [2]; [5]): 0.0503 ± 0.0022; growth (E. coli TESEC Mtb Alr [2]; [6]): 0.0465 ± 0.00055; growth (E. coli TESEC Mtb Alr [2]; [7]): 0.0493 ± 0.00055; growth (E. coli TESEC Mtb Alr [2]; [8]): 0.0474 ± 0.00055; growth (E. coli TESEC Mtb Alr [2]; [9]): 0.05337 ± 0.00021; growth (E. coli TESEC Mtb Asd; [10]): 0.209 ± 0.0071; growth (E. coli TESEC Mtb Asd; [11]): 0.127 ± 0.014; growth (E. coli TESEC Mtb DapB; [12]): 0.174 ± 0.011; growth (E. coli TESEC Mtb DapB; [13]): 0.115 ± 0.032; growth [3]: 0.349 ± 0.02; growth (E. coli TESEC Mtb Alr [4]; [14]): 0.225 ± 0.028; growth (E. coli TESEC Mtb Alr [4]; [15]): 0.0964 ± 0.0089

Question: For CCCNC(=O)NS(=O)(=O)c1ccc(Cl)cc1 [Chlorpropamide], which growth [1] is on record?
Answer: 0.255 ± 0.0063

Question: What about the growth (E. coli TESEC Mtb Alr [2]; [5]) of the same compound?
Answer: 0.301 ± 0.007

Question: What about the growth (E. coli TESEC Mtb Alr [2]; [6]) of the same compound?
Answer: 0.25 ± 0.0077

Question: And the growth (E. coli TESEC Mtb Alr [2]; [7])?
Answer: 0.23 ± 0.048

Question: And the growth (E. coli TESEC Mtb Alr [2]; [8])?
Answer: 0.184 ± 0.008

Question: And the growth (E. coli TESEC Mtb Alr [2]; [9])?
Answer: 0.141 ± 0.0057

Question: And the growth (E. coli TESEC Mtb Asd; [10])?
Answer: 0.392 ± 0.035

Question: And the growth (E. coli TESEC Mtb Asd; [11])?
Answer: 0.409 ± 0.057

Question: What about the growth (E. coli TESEC Mtb DapB; [12]) of the same compound?
Answer: 0.234 ± 0.032

Question: What about the growth (E. coli TESEC Mtb DapB; [13]) of the same compound?
Answer: 0.231 ± 0.0079

Question: And the growth [3]?
Answer: 0.525 ± 0.065

Question: And the growth (E. coli TESEC Mtb Alr [4]; [14])?
Answer: 0.396 ± 0.02

Question: What about the growth (E. coli TESEC Mtb Alr [4]; [15]) of the same compound?
Answer: 0.3521 ± 0.0031

Question: With CC(=O)OCC(=O)[C@@]1(O)CC[C@H]2[C@@H]3CCC4=CC(=O)CC[C@]4(C)[C@@]3(F)[C@@H](O)C[C@@]21C [Fludrocortisone acetate] as the compound, how does the growth [1] read?
Answer: 0.188 ± 0.0026

Question: And the growth (E. coli TESEC Mtb Alr [2]; [5])?
Answer: 0.235 ± 0.021

Question: What about the growth (E. coli TESEC Mtb Alr [2]; [6]) of the same compound?
Answer: 0.255 ± 0.012

Question: And the growth (E. coli TESEC Mtb Alr [2]; [7])?
Answer: 0.141 ± 0.0083

Question: And the growth (E. coli TESEC Mtb Alr [2]; [8])?
Answer: 0.1074 ± 0.0007

Question: What about the growth (E. coli TESEC Mtb Alr [2]; [9]) of the same compound?
Answer: 0.128 ± 0.0027

Question: What about the growth (E. coli TESEC Mtb Asd; [10]) of the same compound?
Answer: 0.249 ± 0.066

Question: And the growth (E. coli TESEC Mtb Asd; [11])?
Answer: 0.37 ± 0.092

Question: And the growth (E. coli TESEC Mtb DapB; [12])?
Answer: 0.188 ± 0.014

Question: What about the growth (E. coli TESEC Mtb DapB; [13]) of the same compound?
Answer: 0.242 ± 0.039

Question: What about the growth [3] of the same compound?
Answer: 0.459 ± 0.028

Question: And the growth (E. coli TESEC Mtb Alr [4]; [14])?
Answer: 0.401 ± 0.0079

Question: And the growth (E. coli TESEC Mtb Alr [4]; [15])?
Answer: 0.229 ± 0.02

Question: Cc1cc(/C=C/c2ccc3cc(N(C)C)ccc3[n+]2C)c(C)n1-c1ccccc1 [Pyrvinium pamoate] was tested. Which growth [1] did it give?
Answer: 0.0976 ± 0.0031

Question: What about the growth (E. coli TESEC Mtb Alr [2]; [5]) of the same compound?
Answer: 0.0602 ± 0.0021

Question: What about the growth (E. coli TESEC Mtb Alr [2]; [6]) of the same compound?
Answer: 0.0614 ± 0.0072

Question: And the growth (E. coli TESEC Mtb Alr [2]; [7])?
Answer: 0.0747 ± 0.009

Question: And the growth (E. coli TESEC Mtb Alr [2]; [8])?
Answer: 0.0511 ± 0.00066

Question: What about the growth (E. coli TESEC Mtb Alr [2]; [9]) of the same compound?
Answer: 0.0872 ± 0.0092

Question: What about the growth (E. coli TESEC Mtb Asd; [10]) of the same compound?
Answer: 0.071 ± 0.00096

Question: And the growth (E. coli TESEC Mtb Asd; [11])?
Answer: 0.0642 ± 0.0028

Question: And the growth (E. coli TESEC Mtb DapB; [12])?
Answer: 0.0704 ± 0.0048

Question: What about the growth (E. coli TESEC Mtb DapB; [13]) of the same compound?
Answer: 0.0798 ± 0.011

Question: And the growth [3]?
Answer: 0.141 ± 0.019

Question: And the growth (E. coli TESEC Mtb Alr [4]; [14])?
Answer: 0.142 ± 0.013

Question: What about the growth (E. coli TESEC Mtb Alr [4]; [15]) of the same compound?
Answer: 0.162 ± 0.025

Question: With Nc1nc(N)c2nc(-c3ccccc3)c(N)nc2n1 [Triamterene] as the compound, how does the growth [1] read?
Answer: 0.135 ± 0.0027

Question: What about the growth (E. coli TESEC Mtb Alr [2]; [5]) of the same compound?
Answer: 0.146 ± 0.012

Question: What about the growth (E. coli TESEC Mtb Alr [2]; [6]) of the same compound?
Answer: 0.12 ± 0.0045

Question: And the growth (E. coli TESEC Mtb Alr [2]; [7])?
Answer: 0.138 ± 0.0069

Question: And the growth (E. coli TESEC Mtb Alr [2]; [8])?
Answer: 0.0711 ± 0.0011

Question: What about the growth (E. coli TESEC Mtb Alr [2]; [9]) of the same compound?
Answer: 0.119 ± 0.0058

Question: What about the growth (E. coli TESEC Mtb Asd; [10]) of the same compound?
Answer: 0.235 ± 0.014

Question: What about the growth (E. coli TESEC Mtb Asd; [11]) of the same compound?
Answer: 0.411 ± 0.015

Question: What about the growth (E. coli TESEC Mtb DapB; [12]) of the same compound?
Answer: 0.165 ± 0.0077

Question: What about the growth (E. coli TESEC Mtb DapB; [13]) of the same compound?
Answer: 0.203 ± 0.046

Question: And the growth [3]?
Answer: 0.422 ± 0.0047

Question: What about the growth (E. coli TESEC Mtb Alr [4]; [14]) of the same compound?
Answer: 0.416 ± 0.0074

Question: And the growth (E. coli TESEC Mtb Alr [4]; [15])?
Answer: 0.122 ± 0.016

Question: What does the source list for CC(C)(C)NC[C@H](O)COc1nsnc1N1CCOCC1 [Timolol maleate salt]?
Answer: growth [1]: 0.2306 ± 0.00072; growth (E. coli TESEC Mtb Alr [2]; [5]): 0.306 ± 0.0088; growth (E. coli TESEC Mtb Alr [2]; [6]): 0.252 ± 0.0061; growth (E. coli TESEC Mtb Alr [2]; [7]): 0.198 ± 0.0053; growth (E. coli TESEC Mtb Alr [2]; [8]): 0.172 ± 0.0044; growth (E. coli TESEC Mtb Alr [2]; [9]): 0.151 ± 0.006; growth (E. coli TESEC Mtb Asd; [10]): 0.451 ± 0.021; growth (E. coli TESEC Mtb Asd; [11]): 0.432 ± 0.019; growth (E. coli TESEC Mtb DapB; [12]): 0.206 ± 0.016; growth (E. coli TESEC Mtb DapB; [13]): 0.258 ± 0.018; growth [3]: 0.51 ± 0.069; growth (E. coli TESEC Mtb Alr [4]; [14]): 0.401 ± 0.015; growth (E. coli TESEC Mtb Alr [4]; [15]): 0.32 ± 0.021
